From PubChem BioAssay
Sampled rows, rich in hits. Any-hit rate of the full collection: about 10%.
G9a block – G9a (human) methyltransferase inhibition; G9a H3K9 monomethylation, AlphaScreen, 2 h; Potency, µM (highest dose often 102 µM), inactives show top-dose activity, negative = inhibition, usual class: inhibitors; 350,000 tested, 8.8% active; further: on the % scale 0 is the no-effect control and ±100 the full control effect; nearly all actives have a fitted effect of over 75% in size
Target sequence (Q96KQ7 913-1193 limits assumed): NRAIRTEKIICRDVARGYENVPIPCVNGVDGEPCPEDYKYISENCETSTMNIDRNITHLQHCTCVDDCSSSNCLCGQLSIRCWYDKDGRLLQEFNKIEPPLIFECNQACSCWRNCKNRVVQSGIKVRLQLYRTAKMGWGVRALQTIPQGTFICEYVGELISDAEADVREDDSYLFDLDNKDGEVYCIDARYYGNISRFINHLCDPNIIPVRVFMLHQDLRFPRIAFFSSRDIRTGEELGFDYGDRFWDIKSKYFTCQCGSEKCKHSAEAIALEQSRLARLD
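Readings reflect AlphaScreen signal from monomethyl-H3K9 antibody detection. HMT at 20 nM; substrate b-H3K9 500 nM; cofactor SAM 20 uM; 2 h RT reaction; compounds tested as titrations in qHTS with 15 min preincubation.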
JMJD2A Tudor – blocks the human JMJD2A Tudor domain | 390,000 tested, 4.4% active | Potency, µM (highest dose often 114 µM), without a hit: at the highest dose activity change, negative = inhibition, actives largely listed as inhibitors | AlphaScreen JMJD2A-Tudor / H3K4me3 peptide binding; further: on the % scale 0 is the no-effect control and ±100 the full control effect; nearly all actives have a fitted effect of over 50% in size
BAZ2B block – BAZ2B (human) inhibition; Q9UIF8; AlphaScreen BAZ2B-H3K14Ac peptide displacement; Potency, µM (series often up to 114 µM), without a hit: at the highest dose activity change, negative = inhibition, hits mostly inhibitors; 360,000 tested, 4.4% active; further: on the % scale 0 is the no-effect control and ±100 the full control effect; nearly all actives have a fitted effect of over 60% in size
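Compounds, titrated to a top concentration of 110 uM, were incubated 30 min at room temperature with preformed BAZ2B/acetyl-K14 H3 peptide complex (50 nM each). Proximity signal was measured by AlphaScreen after 20 min with beads.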
GLS inhibitor – inhibitors of human glutaminase (GLS) | Potency, µM (doses to about 45.5 µM), inactives show top-dose activity change, negative = inhibition, usual class: inhibitors | 410,000 tested, 0.21% active | GLS enzymatic activity, qHTS titration | O94925 | AID 624170; further: on the % scale 0 is the no-effect control and ±100 the full control effect
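Coupled fluorescence readout: glutamate oxidase/HRP/Amplex Red detect glutamate formed by hKGA from L-glutamine (1 mM solution added). Buffer 45 mM KH2PO4 pH 8.2, 0.02% Tween-20; reads at t0 and 30 min RT.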
HP1b chromo inh – HP1-beta chromodomain-methylated histone interaction inhibition; P83916; AlphaScreen HP1-beta / biotin-H3K9me3 peptide binding; Potency, µM (highest dose often 114 µM), without a hit: top-dose activity change, negative = inhibition, hits mostly inhibitors; 390,000 tested, 0.56% active; AID 540317; further: nearly all actives have a fitted effect of over 70% in size
Target sequence (P83916 whole entry, looked up): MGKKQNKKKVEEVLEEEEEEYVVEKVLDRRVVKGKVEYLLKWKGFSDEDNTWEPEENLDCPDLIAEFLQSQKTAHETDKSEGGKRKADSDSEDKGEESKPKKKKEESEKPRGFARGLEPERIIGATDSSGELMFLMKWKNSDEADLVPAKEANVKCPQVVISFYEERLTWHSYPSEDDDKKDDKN
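Compound inhibition of the preformed complex between 50 nM HP1-beta and 50 nM biotinylated H3K9me3 peptide was read by AlphaScreen. Buffer was PBS pH 7.4 with 0.01% Tween-20. Incubations ran 30 min at room temperature, with 10 ug/mL donor/acceptor beads.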
Active calls of the source: *; ? = inconclusive; . = no result given; ! = not confirmed by another sample; [ ] = dose if it differs, or a comment. The call rests on the fitted dose curve; in most records, active means well fitted curve in the direction sought with a large enough effect; inconclusive means small, poorly fitted or top-dose-only effect, or another doubt; inactive means no such curve, though single readings can be large; an effect the other way counts as inactive or inconclusive. Potency means the concentration at half of the fitted maximal effect.

SMILES	G9a block	JMJD2A Tudor	BAZ2B block	GLS inhibitor	HP1b chromo inh
O=C(Nc1nc2ccccc2s1)c1cc(-c2ccco2)nc2ccccc12	?	?	-32%	-4%	11%
Cc1nnc(Sc2cc(NCCO)c([N+](=O)[O-])c3nonc23)s1	2µM*	?	-20%	-3%	13µM*
COc1ccc(C2c3sc(=O)[nH]c3SCC2C(N)=O)cc1 (stereo not given)	-30%	-21%[11.4 µM]	-14%	30%	42%
O=C(Nc1cccc(NC(=O)c2ccccc2Cl)c1)c1ccc([N+](=O)[O-])o1	5%[59 µM]	-19%	-30%	3%	26%
COc1ccc(NC(=O)N2CCCC2C(=O)Nc2ccccc2F)cc1 (stereo not given)	-11%	-6%	-7%	47%	38%
Cc1cc(C)cc(OCC(=O)Nc2ccc3c4c(cccc24)CC3)c1	3%[0.501 µM]	-22%[57.1 µM]	-8%	-1%	-5%
CCOCCOc1cccc(C(=O)NC(c2ccccc2)C(C)C)c1 (stereo not given)	1%	-5%	-9%	0%	36%
[O][C@H]1[C@@H](O)[C@@H](CO)O[C@@H](O[C@@H]2[C@@H]3OC[C@H]2O[C@H](O[C@@H]2[C@@H](O)[C@H](C[C@@H]4[C@@H]5OC[C@H]4O[CH][C@@H]5O)O[C@H](CO)[C@@H]2OS(=O)(=O)O)[C@@H]3OS(=O)(=O)O)[C@@H]1O	16µM*	.	.	.	.
Oc1ccc(-c2nc3ccccn3c2Nc2ccc3c(c2)OCCO3)cc1	13µM*	50µM*	40µM*	11%	-37%
CCCCN(C(=O)c1cc(Cl)nc2ccccc12)c1c(N)n(CCCC)c(=O)[nH]c1=O	56µM*	-31%	1%	-1%	23%
COc1ccc(OCc2nnc3n2N=C(c2ccc(OC)cc2)CS3)cc1	50µM*	?	-32%	-1%	29%
Nc1nc(N)nc(-c2cc(O)ccc2O)n1	13%[0.501 µM]	-20%	6%	-13%	38%
COC(=O)C(NNc1ccccc1)(NC(=O)c1ccc(F)cc1)C(F)(F)F (stereo not given)	35µM*	-21%	-8%	12%	8%
COc1ccc(CN2CCC(Cc3ccccc3)CC2)cc1OC	50µM*	20µM*	?	6%	?
CCN(Cc1ccccc1)C(=O)CSc1ccccc1C(=O)O	1%	-14%	.	-3%	16%
COc1ccc(NC(=O)CSc2nnc(N)s2)cc1	79µM*!	-10%	-2%	0%	17%
Cn1c(-c2cccc(Br)c2)cnc1NCc1ccccc1O	.	20µM*	50µM*	18%	?
C/C(=N/NC(=O)c1cccc(N2CCCC2=O)c1)c1ccc(Br)cc1	20%[59 µM]	-6%	5%	4%	27%
COc1ccc(C(=O)C(/C=N/O)=N/Nc2ccc(F)cc2)cc1	18µM*	-16%	?	-1%	20%
COc1ccc(OC)c(NC(=O)CCn2c(=S)[nH]c3ccccc3c2=O)c1	14%	-2%	-16%	-12%	37%
COCCNC(=S)N=Nc1c(O)[nH]c2ccc([N+](=O)[O-])cc12	.	25µM*	-4%	9%	14%
COc1ccc(NC(=O)/C(C#N)=C\c2ccc(Br)o2)cc1	.	56µM*	?	-9%	-33%
CCCn1c(=O)c(C(=O)NCc2ccccn2)c(O)c2ccccc21	25%[12.7 µM]	5%	9%	4%	64%
COc1cccc2cc(C(=O)Nc3ccc(F)cc3)c(=Nc3ccc(C(=O)O)cc3)oc12	35µM*	-31%	-2%	?	18%
Cc1cccc(N=Nc2cnc(N)s2)c1	28µM*	45µM*	?	-14%	?
O=C(O)c1ccc(S(=O)(=O)c2ccc([N+](=O)[O-])cc2[N+](=O)[O-])cc1	25µM*	-19%	-15%	1%	67%
Cc1c(/C(O)=C2\C(=O)C(=O)N(CCCN(C)C)C2c2ccccc2)cnn1-c1ccccc1 (stereo not given)	-4%[59 µM]	-22%	-21%	0%	33%
CC(=O)Nc1ccc(-c2cc(-c3ccc(NC(C)=O)cc3)nc(-c3ccc(NC(C)=O)cc3)n2)cc1	13%[59 µM]	-5%	10%	4%	12%
O=C1c2ccc([N+](=O)[O-])cc2NC(c2ccco2)N1/N=C/c1ccco1 (stereo not given)	?	?	?	13%	0%
